Compounds with a hit are over-represented: about 7.4% of the library has one in this group of screens.
hNpr1 antagonist – Natriuretic polypeptide receptor (hNpr1) antagonism - Primary qHTS; Potency, µM (highest dose often 46.3 µM), inactives show at the top dose activity change, negative = inhibition, hits mostly inhibitors; Atrial natriuretic peptide receptor 1 (Homo sapiens), P16066; AID 1347048, 2019; HEK293 hNpr1 GloSensor cGMP, ANP-stimulated luminescence; 76,000 tested, 1.6% active; calls by dose curve; note: nearly all actives have a fitted effect of over 60% in size
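Compound pre-incubated 30 min at room temperature on GloSensor-loaded HEK293 cells stably carrying hNpr1 and the pGS-40F cGMP biosensor. Stimulation uses hNppA at 0.1 nM final; luminescence is taken at baseline and 20 min post-agonist.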
3T3 cytotox – Cytotoxic Profiling in NIH 3T3 Cell Line of Diverse Libraries Using Quantitative High-Throughput Screening. NIH 3T3 viability, CellTiter-Glo ATP luminescence, 48-72 h. Potency, µM (titrated, usually from 96.7 µM), inactives show at the top dose activity change, negative = cytotoxicity, hits mostly inhibitors. 94,000 tested, 4.3% active. AID 1345082, 2018; note: nearly all actives have a fitted effect of over 55% in size
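Mouse fibroblast NIH 3T3 cells, 400 per well, received compound via pintool and were incubated for 48 or 72 hr prior to CellTiter-Glo ATP luminescence measurement.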
HEK293 tox – Cytotoxic Profiling in HEK 293 Cell Line of Diverse Libraries Using Quantitative High-Throughput Screening. Potency, µM (doses to about 115 µM), without a hit: at the top dose activity change, negative = cytotoxicity, usual class: inhibitors. HEK 293 viability, ATP luminescence (CellTiter-Glo), 48-72 h. 94,000 tested, 6.6% active; note: nearly all actives have a fitted effect of over 60% in size
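Read-out: CellTiter-Glo ATP luminescence. Cells: HEK 293, 250 cells/well. Exposure: 48 or 72 hr, 37 degree Celsius.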
Luciferase inh – Firefly luciferase inhibition profiling of diverse chemical library using quantitative high-throughput screening | Luciferin 4-monooxygenase (Photinus pyralis), P08659 | purified P. pyralis luciferase, luminescence, biochemical | Potency, µM (doses to about 115 µM), hits mostly inhibitors | 76,000 tested, 2.5% active; note: nearly all actives have a fitted effect of over 65% in size
Target sequence (P08659 whole entry, looked up): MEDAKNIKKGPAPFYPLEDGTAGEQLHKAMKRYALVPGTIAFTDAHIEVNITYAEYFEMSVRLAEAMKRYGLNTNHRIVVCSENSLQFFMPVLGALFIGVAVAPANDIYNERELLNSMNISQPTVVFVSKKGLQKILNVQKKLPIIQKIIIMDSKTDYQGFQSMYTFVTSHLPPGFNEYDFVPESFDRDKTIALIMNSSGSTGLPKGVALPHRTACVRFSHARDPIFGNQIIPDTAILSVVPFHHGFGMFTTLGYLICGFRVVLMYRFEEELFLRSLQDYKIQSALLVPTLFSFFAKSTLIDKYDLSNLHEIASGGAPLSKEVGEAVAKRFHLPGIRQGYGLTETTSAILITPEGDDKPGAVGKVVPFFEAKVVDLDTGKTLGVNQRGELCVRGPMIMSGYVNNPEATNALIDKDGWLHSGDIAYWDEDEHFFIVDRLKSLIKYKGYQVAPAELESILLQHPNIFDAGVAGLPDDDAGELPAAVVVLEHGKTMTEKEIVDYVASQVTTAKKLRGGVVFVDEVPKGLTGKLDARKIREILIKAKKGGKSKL
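Luminescence read by CCD imaging after purified firefly luciferase (10nM final) was added to substrate buffer holding 10uM D-luciferin and 10uM ATP, pH 7.5, pre-dosed with compound.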
HEK293 viab – GF-AFC viability counterscreen for inhibitors of alpha-synuclein gene (SNCA) expression | HEK-293-SNCA-luc viability, GF-AFC fluorescence, 24 h | Potency, µM (titrated, usually from 57.1 µM), inactives show at the top dose activity change, negative = cytotoxicity, most hits filed as cytotoxic | 150,000 tested, 0.12% active | AID 1671193, 2021;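 note: 0% = DMSO-treated cells and -100% = medium-only wells without cells; nearly all actives have a fitted effect of over 30% in size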
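HEK-293-SNCA-luc cells (1500/well) plated 24 h, then exposed 24 h to a dilution series; GF-AFC added 30 min at 37C, fluorescence 405/540 nm; normalised to medium-only and DMSO wells, Hill fit.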
SNCA expr inh – Primary qHTS assay for inhibitors of alpha-synuclein gene (SNCA) expression. HEK-293 SNCA-luciferase knock-in, luminescence, 24 h. Potency, µM (top dose mostly 57.2 µM), for inactives: at the top dose activity change, negative = inhibition, hits mostly inhibitors. 140,000 tested, 0.17% active;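 note: plate controls were DMSO cells for no effect and cell-free wells for full effect; nearly all actives have a fitted effect of over 45% in size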
Starred values were filed as active, the others as inactive; i = inactive; u = inconclusive; x = no result shown; [ ] = dose if it differs, or a comment. Unless noted, calls come from the whole dose curve; as a rule, active = well fitted curve in the direction sought with a large enough effect; inconclusive = small, poorly fitted or top-dose-only effect, or another doubt; inactive = no such curve, though single readings can be large; an effect the other way counts as inactive or inconclusive. Unless noted, % is set by controls: 0 for no effect and ±100 for the full control effect; potency is the fitted concentration of half-maximal effect.

SMILES	hNpr1 antagonist	3T3 cytotox	HEK293 tox	Luciferase inh	HEK293 viab	SNCA expr inh
CCN1c2cc(C(=O)Nc3ccc(C)cc3Cl)ccc2C(=O)N2CCCCCC21 (stereo not given)	-1%	u	50µM*	i	u	-19%
Cn1cnc(S(=O)(=O)N2CCC(c3noc(C4CC4)n3)C2)c1 (stereo not given)	5%	3%	1%	i	6%	-6%
O[C@@H]1C[C@@H](c2nc(-c3ccc(OC(F)(F)F)cc3)no2)N(C2CCOCC2)C1	-10%[70.6 µM]	u	u	40µM*	6%[87.6 µM]	148%[87.6 µM]
O=C(Nc1cccc(Br)c1)N1CCC2(CC1)SCC(=O)N2Cc1ccco1	u	16µM*	28µM*	u	8%	5%
COc1ccc(-c2cnc3n[nH]c(-c4ccccc4)c3n2)cc1	-1%[70.6 µM]	79µM*	89µM*	i	-10%[87.6 µM]	4%[87.6 µM]
CNC(=O)[C@@H]1CN(S(=O)(=O)c2cnc[nH]2)C[C@H]1c1n[nH]c(C)n1	-2%	4%	-2%	i	u	9%
O=C(NCC1CCCCC1)c1cc2n(n1)CC(c1ccc(Cl)cc1)OC2 (stereo not given)	-7%	u	u	i	-5%	-2%
c1ccc(-c2nnc([C@H]3CCN(Cc4ccco4)C3)o2)cc1	-2%[70.6 µM]	-8%[174 µM]	u	50µM*	-4%[87.6 µM]	91%[87.6 µM]
O=C(NCc1ccc(Cl)nc1)c1cn2c(n1)CN(C(=O)OCc1ccccc1)CC2	x	-22%	-17%	x	-5%	27%
Cc1ccccc1NC(=O)Cn1c(-c2cccc(Cl)c2)nc(C)c(CCO)c1=O	-3%	u	u	i	-29%	-19%
CC(=O)Nc1cccc(-c2cnc3n[nH]c(-c4ccc(F)cc4C)c3n2)c1	-30%[70.6 µM]	25µM*	20µM*	i	14%[87.6 µM]	u
COc1cccc(S(=O)(=O)N2CCC3(CC2)CC(OC)CCO3)c1 (stereo not given)	-7%	3%	16%	i	1%[12.5 µM]	109%
Cn1ncc2c(C(=O)NCc3cccc(F)c3)cc(-c3ccccc3F)nc21	x	u	45µM*	x	x	x
Cc1ccc(NC(=O)N2CCC(n3cnnc3C3CC3)C2)cc1C (stereo not given)	-7%	-25%	-20%	i	4%	6%
CCOC(=O)c1ccc(NC(=O)c2ccc3c(c2)N(CC)C2CCCCN2C3=O)cc1 (stereo not given)	-25%	u	35µM*	i	21%[12.5 µM]	u
Cc1[nH]cnc1C(=O)N1CCC2(CC1)NC(=O)CC2C(=O)O (stereo not given)	-17%	-9%	1%	i	-5%	-10%
COc1cccc(NC(=O)N2CCN(C(=O)c3cccnc3)[C@@H](C(=O)N[C@H]3CCCNC3=O)C2)c1	-3%	i	i	i	3%	-10%
CCN1c2cc(C(=O)Nc3ccc(Br)cc3)ccc2C(=O)N2CCCCC21 (stereo not given)	-10%	u	u	i	22%[12.5 µM]	-9%
CC1(C(=O)N2CCN(c3ccccn3)CC2)CCc2cnc(Nc3ccccc3)nc21 (stereo not given)	-17%[70.6 µM]	u	112µM*	i	-23%[87.6 µM]	-2%[87.6 µM]
COc1ccc(CCNC(=O)c2cc3c(=O)[nH]c(C)cn3n2)cc1OC	7%	-13%	1%	i	1%	2%
COc1ccc(C(=O)NC2CCCN(c3ccc4nnc(-c5ccccc5)n4n3)C2)cc1 (stereo not given)	x	u	22µM*	x	x	x
COc1ccc(C(=O)N[C@@H]2C=C[C@@H](c3c(C)nn(-c4ccc(C)c(Cl)c4)c3C)C2)cc1	u	u	u	32µM*	u	-18%
CC(C)NC(=O)C1COC2(CCN(C(=O)c3cccc([N+](=O)[O-])c3)CC2)N1C(=O)c1ccccc1 (stereo not given)	-5%	u	u	i	u	4%
Cn1cccc1CN1CCC2(COc3ccccc3C(=O)N2)C1 (stereo not given)	-2%[70.6 µM]	u	u	i	-4%[87.6 µM]	-16%[87.6 µM]
c1ccc2c(c1)COC1(CCNC1)CN2CC1CCCCC1 (stereo not given)	x	32µM*	79µM*	x	-19%[87.6 µM]	-20%[87.6 µM]
SMILES	hNpr1 antagonist	3T3 cytotox	HEK293 tox	Luciferase inh	HEK293 viab	SNCA expr inh
Cc1ncc(Cl)c(C(=O)N2CCCn3nc(CO)cc3C2)n1	-3%	2%	i	i	4%	14%
COc1cc(O)c2c(c1)/C=C/C[C@H](O)[C@H](O)C(=O)/C=C\C[C@H](C)OC2=O	x	x	x	x	24µM*	x
COc1ccc(CNC(=O)C[C@@H]2CCNC[C@@H]2Cc2cc(CN(C)Cc3ccccc3)on2)cc1	-3%	-20%	40µM*	i	-13%	-20%
O=C1COCC2(CN(c3ccccc3)C2)CN1c1ccc(OC(F)(F)F)cc1	-11%[70.6 µM]	89µM*	89µM*	i	-2%[87.6 µM]	8%[87.6 µM]
CCS(=O)(=O)c1ncc(Cl)c(C(=O)N2CCN(c3cccc(Cl)c3)CC2)n1	x	x	x	x	3.5µM*	2.2µM*
O=C(Cc1ccc2c(c1)OCO2)N1CCOCC2(CN(Cc3cc(F)cc(F)c3)C2)C1	4%[70.6 µM]	35µM*	56µM*	i	u	-27%[87.6 µM]
COc1cccc(-c2ccc(CN3CCCC(NC(=O)C4CCCC4)C3)cc2)c1 (stereo not given)	x	35µM*	20µM*	x	x	x
O=C(Cc1ccccc1)Nc1ccc([C@@H](O)[C@H]2COCC(=O)N2Cc2ccc(C(F)(F)F)cc2)cc1	0%	79µM*	u	i	-21%	4%
CC(C)CCN1CCOc2cc(C(=O)NCc3ccccc3)ccc2C1	4%[70.6 µM]	u	u	i	-10%[87.6 µM]	-18%[87.6 µM]
Cc1nn(-c2ccc(C(F)(F)F)cc2)c(C)c1[C@@H]1C=C[C@@H](NC(=O)COc2ccccc2)C1	-24%	u	u	i	-17%	66%
CCN1c2cc(C(=O)Nc3cccc(C#N)c3)ccc2C(=O)N2CCCCCC21 (stereo not given)	-14%	u	16µM*	i	26%[12.5 µM]	-18%
O=C(Nc1ccc(Cl)cc1)NC1CCN(c2nccc(Nc3ccccc3F)n2)CC1	x	40µM*	35µM*	x	6%[12.5 µM]	-28%
COC(=O)N1CCC(C(=O)N2CCC(c3nc4ncccc4[nH]3)CC2)CC1	x	i	i	x	-20%	2%
Fc1ccc(-c2cc(CC3(NCc4ccc5c(c4)OCO5)COC3)no2)cc1	-10%[70.6 µM]	u	u	i	-6%[87.6 µM]	-27%[87.6 µM]
